# Reference: the supplement of paper PMC11732987, “Enantioselective OTUD7B fragment discovery through chemoproteomics screening and high-throughput optimisation” (Communications Chemistry, 2025)
# Values without a mark were called inactive.
# Legend:
# Assay in all cases: log2 ratio of Biotin-Ahx-Ub-VS probe labelling (fragment/DMSO); higher = less target engagement (more negative = stronger competition), active = hit call of the paper (q ≤ 0.05, log2 ratio ≤ -1)
# Conditions in all cases: compound concentration: 200 uM; treatment time: 3 h
# USP42 = molecular target: T1, USP42 (UniProt Q9H9J4)
# T1 sequence (whole entry): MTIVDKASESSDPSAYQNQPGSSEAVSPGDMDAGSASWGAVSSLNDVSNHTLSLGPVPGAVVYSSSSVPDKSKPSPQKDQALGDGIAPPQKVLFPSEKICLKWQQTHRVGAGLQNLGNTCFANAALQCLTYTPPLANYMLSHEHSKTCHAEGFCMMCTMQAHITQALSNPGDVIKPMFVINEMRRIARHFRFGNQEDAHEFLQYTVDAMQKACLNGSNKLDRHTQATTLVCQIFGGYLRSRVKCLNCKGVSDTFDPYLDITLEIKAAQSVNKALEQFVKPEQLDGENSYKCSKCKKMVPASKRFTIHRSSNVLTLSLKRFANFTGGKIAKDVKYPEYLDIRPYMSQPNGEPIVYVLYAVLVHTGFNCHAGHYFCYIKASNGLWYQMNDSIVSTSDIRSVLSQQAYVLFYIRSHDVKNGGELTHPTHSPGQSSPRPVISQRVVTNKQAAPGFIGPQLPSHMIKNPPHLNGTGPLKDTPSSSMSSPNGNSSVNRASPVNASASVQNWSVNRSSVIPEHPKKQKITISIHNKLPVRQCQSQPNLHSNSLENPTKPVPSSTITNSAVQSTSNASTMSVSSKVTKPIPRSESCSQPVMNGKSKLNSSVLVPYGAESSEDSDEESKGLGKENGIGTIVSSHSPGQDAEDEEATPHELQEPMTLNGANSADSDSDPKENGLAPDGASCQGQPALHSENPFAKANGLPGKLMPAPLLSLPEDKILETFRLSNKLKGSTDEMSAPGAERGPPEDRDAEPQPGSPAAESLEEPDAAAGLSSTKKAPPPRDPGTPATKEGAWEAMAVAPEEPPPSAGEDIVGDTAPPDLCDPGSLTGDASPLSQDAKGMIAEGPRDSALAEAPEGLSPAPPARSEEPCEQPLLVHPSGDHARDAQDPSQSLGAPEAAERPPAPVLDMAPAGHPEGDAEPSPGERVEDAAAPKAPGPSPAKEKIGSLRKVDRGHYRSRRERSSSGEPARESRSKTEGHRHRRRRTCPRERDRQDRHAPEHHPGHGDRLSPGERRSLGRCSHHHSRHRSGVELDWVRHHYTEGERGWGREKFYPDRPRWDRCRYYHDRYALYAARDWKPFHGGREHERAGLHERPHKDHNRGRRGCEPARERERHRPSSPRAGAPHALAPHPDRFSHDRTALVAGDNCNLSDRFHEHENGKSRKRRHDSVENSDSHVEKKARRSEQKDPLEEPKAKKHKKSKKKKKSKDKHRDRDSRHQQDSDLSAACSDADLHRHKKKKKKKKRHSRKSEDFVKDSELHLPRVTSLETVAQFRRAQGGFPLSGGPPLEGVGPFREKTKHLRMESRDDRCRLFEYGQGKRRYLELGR
# How it was run: (§1)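 Fragment (200 µM) or vehicle was incubated for 3 h with triplicate HEK293T lysate samples of 495 µg, which were then treated with Biotin-Ahx-Ub-VS at 0.5 µM final for 1 h. Labelled DUBs were enriched on NeutrAvidin, digested with LysC and trypsin, and analysed by diaPASEF LC-MS/MS. Values are average log2 fragment/vehicle ratios from an unpaired t-test on global-median-normalised Spectronaut label-free quantities, using proteins with ≥2 unique peptides.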
# USP46 = USP46 (UniProt P62068)
# How it was run: as §1
# USP47 = molecular target: T2, USP47 (UniProt Q96K76)
# T2 sequence (whole entry): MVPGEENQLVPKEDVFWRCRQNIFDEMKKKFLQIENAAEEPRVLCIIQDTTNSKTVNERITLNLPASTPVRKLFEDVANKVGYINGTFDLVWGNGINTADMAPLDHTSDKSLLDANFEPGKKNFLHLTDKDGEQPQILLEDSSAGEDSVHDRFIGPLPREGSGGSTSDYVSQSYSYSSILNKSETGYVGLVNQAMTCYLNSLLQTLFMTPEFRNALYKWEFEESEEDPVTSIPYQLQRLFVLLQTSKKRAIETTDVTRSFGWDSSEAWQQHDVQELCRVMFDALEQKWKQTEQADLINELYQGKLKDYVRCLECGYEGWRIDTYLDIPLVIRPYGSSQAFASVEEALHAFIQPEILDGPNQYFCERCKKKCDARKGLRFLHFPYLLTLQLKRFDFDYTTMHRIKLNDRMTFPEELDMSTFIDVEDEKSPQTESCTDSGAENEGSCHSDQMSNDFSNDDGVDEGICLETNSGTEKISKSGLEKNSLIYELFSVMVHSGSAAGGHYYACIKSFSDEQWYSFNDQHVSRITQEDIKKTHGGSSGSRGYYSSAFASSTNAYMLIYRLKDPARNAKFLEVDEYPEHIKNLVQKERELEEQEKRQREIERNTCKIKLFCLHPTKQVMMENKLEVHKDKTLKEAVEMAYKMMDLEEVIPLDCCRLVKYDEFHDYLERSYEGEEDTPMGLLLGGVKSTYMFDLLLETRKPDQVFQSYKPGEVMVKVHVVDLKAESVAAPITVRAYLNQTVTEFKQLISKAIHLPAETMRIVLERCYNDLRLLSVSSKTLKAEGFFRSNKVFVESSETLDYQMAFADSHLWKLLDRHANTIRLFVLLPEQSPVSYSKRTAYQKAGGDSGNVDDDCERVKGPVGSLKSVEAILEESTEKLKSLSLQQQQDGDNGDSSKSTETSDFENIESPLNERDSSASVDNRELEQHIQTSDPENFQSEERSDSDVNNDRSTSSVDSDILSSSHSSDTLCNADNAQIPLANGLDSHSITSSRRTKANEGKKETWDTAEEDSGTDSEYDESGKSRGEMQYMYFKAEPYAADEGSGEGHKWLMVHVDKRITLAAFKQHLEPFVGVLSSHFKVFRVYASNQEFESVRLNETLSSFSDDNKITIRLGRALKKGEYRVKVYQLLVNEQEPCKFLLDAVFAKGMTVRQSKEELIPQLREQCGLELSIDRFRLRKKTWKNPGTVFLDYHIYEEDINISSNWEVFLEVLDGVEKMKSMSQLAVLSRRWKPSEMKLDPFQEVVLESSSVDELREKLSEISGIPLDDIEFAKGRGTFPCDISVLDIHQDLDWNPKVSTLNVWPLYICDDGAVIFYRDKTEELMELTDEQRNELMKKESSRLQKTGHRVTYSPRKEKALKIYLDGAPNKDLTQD
# How it was run: as §1
# USP48 = molecular target: T3, USP48 (UniProt Q86UV5)
# T3 sequence (whole entry): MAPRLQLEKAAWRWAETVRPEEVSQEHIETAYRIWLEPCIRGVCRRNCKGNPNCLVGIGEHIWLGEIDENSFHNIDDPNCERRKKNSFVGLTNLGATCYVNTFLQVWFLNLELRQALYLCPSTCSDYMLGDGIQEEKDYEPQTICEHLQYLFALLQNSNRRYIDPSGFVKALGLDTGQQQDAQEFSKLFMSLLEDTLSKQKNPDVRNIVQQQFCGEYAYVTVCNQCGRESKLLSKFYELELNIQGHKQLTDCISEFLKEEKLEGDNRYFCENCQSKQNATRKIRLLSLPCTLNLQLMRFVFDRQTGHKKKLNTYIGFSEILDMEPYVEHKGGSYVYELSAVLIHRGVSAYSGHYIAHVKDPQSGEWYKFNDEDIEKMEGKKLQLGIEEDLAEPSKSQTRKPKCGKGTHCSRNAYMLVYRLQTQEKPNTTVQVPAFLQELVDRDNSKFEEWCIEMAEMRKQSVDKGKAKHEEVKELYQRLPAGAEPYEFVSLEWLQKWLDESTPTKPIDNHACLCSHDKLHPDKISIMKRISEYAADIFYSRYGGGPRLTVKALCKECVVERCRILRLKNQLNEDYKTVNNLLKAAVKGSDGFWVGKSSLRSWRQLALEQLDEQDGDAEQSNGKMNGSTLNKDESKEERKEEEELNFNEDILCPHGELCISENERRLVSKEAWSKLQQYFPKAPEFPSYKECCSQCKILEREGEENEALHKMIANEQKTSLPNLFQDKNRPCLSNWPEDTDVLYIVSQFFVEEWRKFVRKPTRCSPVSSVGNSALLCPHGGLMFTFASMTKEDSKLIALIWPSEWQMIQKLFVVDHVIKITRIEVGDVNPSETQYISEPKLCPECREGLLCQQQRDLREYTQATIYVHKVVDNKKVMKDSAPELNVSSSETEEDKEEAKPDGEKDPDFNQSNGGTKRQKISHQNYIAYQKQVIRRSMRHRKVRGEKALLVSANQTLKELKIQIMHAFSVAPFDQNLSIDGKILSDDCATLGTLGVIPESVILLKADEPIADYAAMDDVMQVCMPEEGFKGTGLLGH
# How it was run: as §1
# USP5 = molecular target: T4, USP5 (UniProt P45974)
# T4 sequence (whole entry): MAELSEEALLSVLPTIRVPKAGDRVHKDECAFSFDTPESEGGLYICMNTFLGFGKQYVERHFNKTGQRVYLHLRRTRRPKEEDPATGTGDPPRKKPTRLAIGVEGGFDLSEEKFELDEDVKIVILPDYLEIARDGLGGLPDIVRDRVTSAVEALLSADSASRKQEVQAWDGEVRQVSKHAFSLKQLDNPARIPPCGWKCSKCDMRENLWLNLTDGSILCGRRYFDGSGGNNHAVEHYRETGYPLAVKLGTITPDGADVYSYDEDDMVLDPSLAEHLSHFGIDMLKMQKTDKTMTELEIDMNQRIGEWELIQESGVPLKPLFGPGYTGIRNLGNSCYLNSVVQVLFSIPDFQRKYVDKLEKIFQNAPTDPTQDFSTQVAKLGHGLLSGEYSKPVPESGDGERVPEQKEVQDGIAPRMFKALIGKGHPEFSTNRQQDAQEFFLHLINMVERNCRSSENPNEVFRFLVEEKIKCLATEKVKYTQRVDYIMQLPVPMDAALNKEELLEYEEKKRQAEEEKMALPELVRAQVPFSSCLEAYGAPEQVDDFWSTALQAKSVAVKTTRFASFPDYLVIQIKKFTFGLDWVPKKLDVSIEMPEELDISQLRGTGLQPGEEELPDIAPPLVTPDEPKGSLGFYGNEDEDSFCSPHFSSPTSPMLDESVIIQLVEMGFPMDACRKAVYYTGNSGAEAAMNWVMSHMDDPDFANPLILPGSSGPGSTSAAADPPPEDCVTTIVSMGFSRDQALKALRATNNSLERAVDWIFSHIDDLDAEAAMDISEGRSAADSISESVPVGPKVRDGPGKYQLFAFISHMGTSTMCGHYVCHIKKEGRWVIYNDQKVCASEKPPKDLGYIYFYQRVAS
# How it was run: as §1
# USP54 = USP54 (UniProt Q70EL1)
# How it was run: as §1
# USP7 = USP7 (UniProt Q93009)
# How it was run: as §1
# USP8 = molecular target: T5, USP8 (UniProt P40818)
# T5 sequence (whole entry): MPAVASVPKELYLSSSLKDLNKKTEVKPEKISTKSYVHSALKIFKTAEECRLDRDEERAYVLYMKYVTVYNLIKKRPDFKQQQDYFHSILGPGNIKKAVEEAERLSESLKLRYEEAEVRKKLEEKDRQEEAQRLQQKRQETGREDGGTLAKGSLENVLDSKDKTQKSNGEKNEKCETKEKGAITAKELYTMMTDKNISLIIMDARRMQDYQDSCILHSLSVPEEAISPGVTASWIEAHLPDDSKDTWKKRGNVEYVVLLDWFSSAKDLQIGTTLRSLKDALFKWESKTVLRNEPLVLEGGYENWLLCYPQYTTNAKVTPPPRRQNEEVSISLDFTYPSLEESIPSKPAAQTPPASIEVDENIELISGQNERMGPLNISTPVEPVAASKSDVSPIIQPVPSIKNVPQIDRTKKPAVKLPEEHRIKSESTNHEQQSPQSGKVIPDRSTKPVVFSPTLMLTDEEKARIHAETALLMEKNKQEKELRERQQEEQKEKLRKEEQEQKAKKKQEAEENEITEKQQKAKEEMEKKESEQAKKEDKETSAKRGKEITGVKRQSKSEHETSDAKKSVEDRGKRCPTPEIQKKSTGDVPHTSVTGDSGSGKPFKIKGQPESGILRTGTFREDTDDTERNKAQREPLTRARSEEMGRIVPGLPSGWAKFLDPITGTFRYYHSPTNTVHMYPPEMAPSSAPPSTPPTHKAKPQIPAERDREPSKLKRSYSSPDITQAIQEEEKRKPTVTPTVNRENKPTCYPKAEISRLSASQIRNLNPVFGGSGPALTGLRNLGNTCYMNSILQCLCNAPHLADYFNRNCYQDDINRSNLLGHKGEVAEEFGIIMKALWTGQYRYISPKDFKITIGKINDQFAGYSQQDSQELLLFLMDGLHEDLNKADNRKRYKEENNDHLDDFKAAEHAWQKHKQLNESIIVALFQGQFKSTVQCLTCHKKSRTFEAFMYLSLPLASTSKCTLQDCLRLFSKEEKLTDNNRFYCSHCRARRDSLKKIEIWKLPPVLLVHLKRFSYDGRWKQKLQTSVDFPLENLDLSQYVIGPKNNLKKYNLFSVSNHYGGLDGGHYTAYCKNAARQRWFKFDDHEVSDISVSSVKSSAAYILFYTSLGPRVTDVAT
# How it was run: as §1
# USP9X = USP9X (UniProt Q93008)
# How it was run: as §1
# UniProt O00487 = molecular target: UniProt O00487
# How it was run: as §1
# Sequence of USP54 (Q70EL1 whole entry): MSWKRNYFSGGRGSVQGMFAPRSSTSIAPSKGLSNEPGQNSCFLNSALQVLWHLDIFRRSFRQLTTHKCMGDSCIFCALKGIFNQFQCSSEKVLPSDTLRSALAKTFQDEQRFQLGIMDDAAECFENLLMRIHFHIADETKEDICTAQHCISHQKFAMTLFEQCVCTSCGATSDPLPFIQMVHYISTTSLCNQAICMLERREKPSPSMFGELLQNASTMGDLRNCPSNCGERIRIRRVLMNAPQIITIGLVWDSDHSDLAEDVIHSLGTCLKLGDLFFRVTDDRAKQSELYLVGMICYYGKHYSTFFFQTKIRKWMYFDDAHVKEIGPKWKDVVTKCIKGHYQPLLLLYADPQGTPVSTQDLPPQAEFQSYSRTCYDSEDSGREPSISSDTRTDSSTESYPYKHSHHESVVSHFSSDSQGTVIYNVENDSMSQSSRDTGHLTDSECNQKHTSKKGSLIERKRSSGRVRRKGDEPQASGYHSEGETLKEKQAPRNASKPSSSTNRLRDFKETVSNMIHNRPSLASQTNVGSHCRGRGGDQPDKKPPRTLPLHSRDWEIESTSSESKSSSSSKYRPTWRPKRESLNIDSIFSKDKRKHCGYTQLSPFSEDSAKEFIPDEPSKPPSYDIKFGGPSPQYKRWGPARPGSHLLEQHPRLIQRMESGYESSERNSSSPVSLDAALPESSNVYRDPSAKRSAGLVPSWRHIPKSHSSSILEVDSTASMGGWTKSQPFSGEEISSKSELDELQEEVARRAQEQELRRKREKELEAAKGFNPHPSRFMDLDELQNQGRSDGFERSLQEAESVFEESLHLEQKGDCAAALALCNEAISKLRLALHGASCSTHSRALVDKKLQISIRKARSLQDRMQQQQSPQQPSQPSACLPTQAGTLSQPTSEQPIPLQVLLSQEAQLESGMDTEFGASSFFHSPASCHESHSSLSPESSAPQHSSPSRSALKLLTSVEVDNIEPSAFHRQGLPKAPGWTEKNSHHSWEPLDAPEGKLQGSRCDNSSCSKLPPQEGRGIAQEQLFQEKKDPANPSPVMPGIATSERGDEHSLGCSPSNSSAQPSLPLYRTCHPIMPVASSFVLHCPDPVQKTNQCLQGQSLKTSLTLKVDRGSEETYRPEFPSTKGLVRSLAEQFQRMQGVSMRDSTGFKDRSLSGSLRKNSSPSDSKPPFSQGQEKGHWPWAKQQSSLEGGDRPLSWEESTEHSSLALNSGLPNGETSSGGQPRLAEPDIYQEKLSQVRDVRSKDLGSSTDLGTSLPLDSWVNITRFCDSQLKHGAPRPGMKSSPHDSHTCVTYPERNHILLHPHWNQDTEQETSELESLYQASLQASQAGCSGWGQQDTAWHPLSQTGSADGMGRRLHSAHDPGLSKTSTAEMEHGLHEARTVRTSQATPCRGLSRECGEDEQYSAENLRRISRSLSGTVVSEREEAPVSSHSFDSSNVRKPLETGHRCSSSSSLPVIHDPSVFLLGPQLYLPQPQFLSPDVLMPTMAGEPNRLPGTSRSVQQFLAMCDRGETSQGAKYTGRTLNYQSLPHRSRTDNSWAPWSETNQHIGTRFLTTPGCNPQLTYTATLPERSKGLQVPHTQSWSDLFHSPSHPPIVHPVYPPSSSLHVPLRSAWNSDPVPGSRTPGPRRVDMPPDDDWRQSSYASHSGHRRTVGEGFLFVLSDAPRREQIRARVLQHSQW
# Sequence of USP46 (P62068 whole entry): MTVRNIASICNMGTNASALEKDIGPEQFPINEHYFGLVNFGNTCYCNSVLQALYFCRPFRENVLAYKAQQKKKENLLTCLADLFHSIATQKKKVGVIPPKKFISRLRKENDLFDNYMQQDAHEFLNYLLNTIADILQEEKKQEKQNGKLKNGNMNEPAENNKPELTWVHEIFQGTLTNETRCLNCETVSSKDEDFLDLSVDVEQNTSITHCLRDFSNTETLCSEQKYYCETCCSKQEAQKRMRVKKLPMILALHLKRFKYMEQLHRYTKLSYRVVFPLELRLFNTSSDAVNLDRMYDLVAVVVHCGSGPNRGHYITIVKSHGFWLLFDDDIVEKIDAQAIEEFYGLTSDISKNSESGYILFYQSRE
# Sequence of USP7 (Q93009 whole entry, looked up): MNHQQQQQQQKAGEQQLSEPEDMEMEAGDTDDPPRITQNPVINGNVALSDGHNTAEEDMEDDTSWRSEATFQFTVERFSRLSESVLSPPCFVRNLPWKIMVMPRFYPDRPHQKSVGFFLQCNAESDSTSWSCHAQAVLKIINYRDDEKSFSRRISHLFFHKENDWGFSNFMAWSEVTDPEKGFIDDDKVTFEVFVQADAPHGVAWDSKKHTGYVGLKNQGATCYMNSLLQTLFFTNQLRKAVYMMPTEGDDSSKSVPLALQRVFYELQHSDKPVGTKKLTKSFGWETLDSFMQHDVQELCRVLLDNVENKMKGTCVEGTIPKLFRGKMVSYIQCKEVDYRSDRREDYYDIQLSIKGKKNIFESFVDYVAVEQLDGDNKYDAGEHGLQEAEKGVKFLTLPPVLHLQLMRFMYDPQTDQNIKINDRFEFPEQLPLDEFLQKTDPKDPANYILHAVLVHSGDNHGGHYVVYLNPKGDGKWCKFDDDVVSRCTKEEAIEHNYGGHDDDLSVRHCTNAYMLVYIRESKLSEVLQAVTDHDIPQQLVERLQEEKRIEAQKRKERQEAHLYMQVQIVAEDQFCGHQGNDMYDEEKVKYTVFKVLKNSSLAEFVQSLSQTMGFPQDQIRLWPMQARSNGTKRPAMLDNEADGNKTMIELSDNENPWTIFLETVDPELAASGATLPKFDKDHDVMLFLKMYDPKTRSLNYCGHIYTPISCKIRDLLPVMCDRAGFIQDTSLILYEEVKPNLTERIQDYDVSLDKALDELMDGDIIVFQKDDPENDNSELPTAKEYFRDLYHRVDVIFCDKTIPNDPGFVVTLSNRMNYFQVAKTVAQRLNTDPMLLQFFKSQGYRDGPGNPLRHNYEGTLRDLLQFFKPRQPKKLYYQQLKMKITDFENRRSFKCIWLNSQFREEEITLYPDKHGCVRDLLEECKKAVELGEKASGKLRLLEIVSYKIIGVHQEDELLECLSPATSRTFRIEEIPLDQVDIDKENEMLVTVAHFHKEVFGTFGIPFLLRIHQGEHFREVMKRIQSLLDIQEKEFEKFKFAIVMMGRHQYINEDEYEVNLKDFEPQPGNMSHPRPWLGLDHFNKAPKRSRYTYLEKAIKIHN
# Sequence of UniProt O00487 (O00487 whole entry): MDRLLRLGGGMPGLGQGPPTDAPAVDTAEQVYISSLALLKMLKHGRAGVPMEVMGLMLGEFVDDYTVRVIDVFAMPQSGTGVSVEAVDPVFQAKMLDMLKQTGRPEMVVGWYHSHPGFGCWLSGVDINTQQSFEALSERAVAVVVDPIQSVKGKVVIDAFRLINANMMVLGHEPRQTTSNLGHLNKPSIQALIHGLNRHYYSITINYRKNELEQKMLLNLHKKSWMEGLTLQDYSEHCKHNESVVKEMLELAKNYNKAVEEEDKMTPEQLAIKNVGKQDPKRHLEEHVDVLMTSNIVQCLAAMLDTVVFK
structure (smiles),measurement,setting,value
Cc1ccc(N(C(=O)CCl)C2C=CS(=O)(=O)C2)cc1 (stereo not given),log2 ratio of Biotin-Ahx-Ub-VS probe labelling,USP42,0.262
same,log2 ratio of Biotin-Ahx-Ub-VS probe labelling,USP46,-0.055
same,log2 ratio of Biotin-Ahx-Ub-VS probe labelling,USP47,-1.11 (active)
same,log2 ratio of Biotin-Ahx-Ub-VS probe labelling,USP48,-0.839
same,log2 ratio of Biotin-Ahx-Ub-VS probe labelling,USP5,0.431
same,log2 ratio of Biotin-Ahx-Ub-VS probe labelling,USP54,-0.495
same,log2 ratio of Biotin-Ahx-Ub-VS probe labelling,USP7,-1.19 (active)
same,log2 ratio of Biotin-Ahx-Ub-VS probe labelling,USP8,0.108
same,log2 ratio of Biotin-Ahx-Ub-VS probe labelling,USP9X,0.0636
same,log2 ratio of Biotin-Ahx-Ub-VS probe labelling,UniProt O00487,0.0368
